What all share (assay): DAPPL (digital affinity profiling via proximity ligation, sequencing); 10 mM Tris-HCl pH 7.5, 50 mM NaCl, 1 mM DTT, 4% glycerol, room temperature, 30 min; GST-TFs on glutathione beads, 16-mer random dsDNA library, 0.1% formaldehyde crosslink after washing; high values mean tight binding
Common to all, as to details: protein: recombinant; tags: N-terminal GST; dsDNA, one strand shown

The target of one test is T1, FLI1 (Homo sapiens, UniProt Q01543 1-452).
T1 sequence: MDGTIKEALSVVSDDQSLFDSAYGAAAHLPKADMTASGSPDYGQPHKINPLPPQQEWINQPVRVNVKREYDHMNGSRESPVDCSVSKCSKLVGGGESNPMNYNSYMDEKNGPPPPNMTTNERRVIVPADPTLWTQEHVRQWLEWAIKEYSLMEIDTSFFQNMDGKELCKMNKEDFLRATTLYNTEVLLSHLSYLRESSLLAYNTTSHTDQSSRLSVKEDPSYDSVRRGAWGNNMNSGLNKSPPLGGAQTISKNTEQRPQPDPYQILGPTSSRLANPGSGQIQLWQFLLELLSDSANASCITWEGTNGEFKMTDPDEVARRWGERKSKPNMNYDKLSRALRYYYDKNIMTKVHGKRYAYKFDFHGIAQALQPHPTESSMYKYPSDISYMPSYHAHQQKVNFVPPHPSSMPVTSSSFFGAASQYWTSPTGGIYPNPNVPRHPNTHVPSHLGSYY
Put shortly: (§1)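 Beads coated with glutathione captured GST-fused human transcription factors that had been expressed in yeast, and the factors were then given DNA barcodes and pooled with a tag-only sample. The pools were incubated with 200 nmole of a random double-stranded 16-mer DNA library in Tris/NaCl/DTT/glycerol buffer for 30 min at room temperature, washed, crosslinked with 0.1% formaldehyde and proximity-ligated with BsaI/T4 ligase at 37 °C for 1 h. PCR amplification and Illumina NextSeq500 sequencing came last. Binding signal is each hexamer's read frequency for a factor divided by its frequency for the tag-only sample.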

Another test concerns the target T2, ELK1 (Homo sapiens, UniProt P19419 1-428).
T2 sequence: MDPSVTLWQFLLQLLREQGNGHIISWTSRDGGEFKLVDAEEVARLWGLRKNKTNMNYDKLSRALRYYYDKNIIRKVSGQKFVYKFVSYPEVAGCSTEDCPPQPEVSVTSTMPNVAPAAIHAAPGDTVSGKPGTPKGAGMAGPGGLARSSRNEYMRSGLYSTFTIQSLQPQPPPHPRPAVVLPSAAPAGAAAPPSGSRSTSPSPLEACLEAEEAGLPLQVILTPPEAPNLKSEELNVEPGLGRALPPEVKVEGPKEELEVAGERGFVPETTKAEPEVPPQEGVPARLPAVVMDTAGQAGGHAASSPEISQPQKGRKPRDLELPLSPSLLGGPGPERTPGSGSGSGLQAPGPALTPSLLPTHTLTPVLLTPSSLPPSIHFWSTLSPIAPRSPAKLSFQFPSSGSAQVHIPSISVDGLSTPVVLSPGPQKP
Put shortly: as §1

The target of another test is T3, GABPA (Homo sapiens, UniProt Q06546 1-454).
T3 sequence: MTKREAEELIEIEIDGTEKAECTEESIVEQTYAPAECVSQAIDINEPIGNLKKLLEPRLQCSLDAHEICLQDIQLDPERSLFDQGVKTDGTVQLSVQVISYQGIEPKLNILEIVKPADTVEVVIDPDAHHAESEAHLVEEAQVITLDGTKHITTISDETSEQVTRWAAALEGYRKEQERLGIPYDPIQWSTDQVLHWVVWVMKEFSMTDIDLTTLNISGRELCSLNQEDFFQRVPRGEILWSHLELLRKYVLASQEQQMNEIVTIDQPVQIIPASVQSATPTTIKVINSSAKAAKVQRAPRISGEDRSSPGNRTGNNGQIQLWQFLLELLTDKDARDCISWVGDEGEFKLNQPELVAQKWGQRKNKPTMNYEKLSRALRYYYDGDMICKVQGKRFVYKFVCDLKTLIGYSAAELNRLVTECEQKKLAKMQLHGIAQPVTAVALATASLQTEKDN
In short, it runs like this:
as §1

The target of another test is T4, ERG (Homo sapiens, UniProt P11308 1-479).
T4 sequence: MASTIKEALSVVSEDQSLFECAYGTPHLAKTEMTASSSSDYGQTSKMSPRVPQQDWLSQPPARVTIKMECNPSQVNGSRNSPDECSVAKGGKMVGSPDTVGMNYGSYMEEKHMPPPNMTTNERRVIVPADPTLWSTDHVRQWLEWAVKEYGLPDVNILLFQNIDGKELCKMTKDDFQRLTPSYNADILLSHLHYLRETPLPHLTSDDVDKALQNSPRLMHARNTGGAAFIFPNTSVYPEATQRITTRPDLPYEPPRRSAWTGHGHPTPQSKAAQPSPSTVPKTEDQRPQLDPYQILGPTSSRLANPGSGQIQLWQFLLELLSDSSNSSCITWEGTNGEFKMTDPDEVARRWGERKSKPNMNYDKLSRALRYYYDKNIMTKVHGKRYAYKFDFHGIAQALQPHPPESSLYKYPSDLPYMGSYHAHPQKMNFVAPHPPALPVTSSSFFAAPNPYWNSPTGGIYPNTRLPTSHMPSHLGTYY
In short, it runs like this: as §1

A further test deals with ELF1 (Homo sapiens, UniProt P32519 1-619). Put shortly:
as §1

The next test deals with T5, EHF (Homo sapiens, UniProt Q9NZC4 1-300).
T5 sequence: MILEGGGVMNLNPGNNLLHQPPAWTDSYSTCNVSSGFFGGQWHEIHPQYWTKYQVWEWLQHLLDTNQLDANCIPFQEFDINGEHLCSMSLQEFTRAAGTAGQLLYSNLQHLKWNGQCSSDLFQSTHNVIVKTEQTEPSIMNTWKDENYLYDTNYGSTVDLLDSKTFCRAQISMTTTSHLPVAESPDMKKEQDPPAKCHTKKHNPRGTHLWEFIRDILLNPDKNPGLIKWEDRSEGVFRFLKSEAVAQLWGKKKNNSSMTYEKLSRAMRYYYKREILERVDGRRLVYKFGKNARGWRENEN
In short, it runs like this:
as §1

Another test deals with SPI1 (Homo sapiens, UniProt P17947 1-270). Put shortly: as §1
The target in another test is SPIB (Homo sapiens, UniProt Q01892 1-262). Put shortly: as §1
For another test, the target named is T6, ELK3 (Homo sapiens, UniProt P41970 1-407).
T6 sequence: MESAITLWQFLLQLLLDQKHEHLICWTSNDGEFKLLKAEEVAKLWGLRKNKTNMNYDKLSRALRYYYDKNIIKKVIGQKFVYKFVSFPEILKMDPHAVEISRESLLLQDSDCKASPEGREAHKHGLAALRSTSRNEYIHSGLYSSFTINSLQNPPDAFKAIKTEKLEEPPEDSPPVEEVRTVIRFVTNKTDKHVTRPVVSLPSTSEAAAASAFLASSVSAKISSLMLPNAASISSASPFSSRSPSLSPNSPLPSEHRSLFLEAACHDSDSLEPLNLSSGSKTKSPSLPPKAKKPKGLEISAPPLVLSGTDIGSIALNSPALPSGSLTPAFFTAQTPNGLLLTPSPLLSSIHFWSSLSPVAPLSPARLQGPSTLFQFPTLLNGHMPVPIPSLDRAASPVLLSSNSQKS
Put shortly: as §1

Chain of SPIB (Q01892 whole entry): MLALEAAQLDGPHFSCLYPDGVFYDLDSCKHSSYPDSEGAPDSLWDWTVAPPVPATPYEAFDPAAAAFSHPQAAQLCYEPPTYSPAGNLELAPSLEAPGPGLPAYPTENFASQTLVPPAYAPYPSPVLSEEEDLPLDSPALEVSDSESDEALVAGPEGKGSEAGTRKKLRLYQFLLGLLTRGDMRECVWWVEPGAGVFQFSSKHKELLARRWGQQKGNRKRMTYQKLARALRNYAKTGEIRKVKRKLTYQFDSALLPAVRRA
Chain of ELF1 (P32519 whole entry): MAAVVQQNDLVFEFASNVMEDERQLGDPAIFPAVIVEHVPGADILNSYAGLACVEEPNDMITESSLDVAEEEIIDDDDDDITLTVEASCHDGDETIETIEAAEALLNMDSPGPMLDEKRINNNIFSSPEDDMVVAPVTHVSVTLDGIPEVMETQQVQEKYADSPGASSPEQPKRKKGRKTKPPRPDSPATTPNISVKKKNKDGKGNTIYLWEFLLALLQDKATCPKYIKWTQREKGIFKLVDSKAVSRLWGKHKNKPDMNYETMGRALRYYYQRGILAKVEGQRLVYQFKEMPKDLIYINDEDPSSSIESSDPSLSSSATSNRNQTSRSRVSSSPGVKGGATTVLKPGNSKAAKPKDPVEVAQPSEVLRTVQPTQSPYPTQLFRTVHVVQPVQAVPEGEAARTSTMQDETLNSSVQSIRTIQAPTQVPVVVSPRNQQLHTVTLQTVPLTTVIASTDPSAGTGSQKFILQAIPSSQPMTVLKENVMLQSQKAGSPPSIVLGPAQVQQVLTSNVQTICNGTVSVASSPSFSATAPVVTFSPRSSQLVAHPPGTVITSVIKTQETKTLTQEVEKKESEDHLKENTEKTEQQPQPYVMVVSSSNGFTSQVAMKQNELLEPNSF

Turning to TCCTCG, the binding signal with FLI1 was 1.6 fold enrichment (6-mer frequency, TF over GST control); with ELK1, 1.33 fold enrichment (6-mer frequency, TF over GST control); in the test with GABPA, 1.47 fold enrichment (6-mer frequency, TF over GST control); with ERG, 1.42 fold enrichment (6-mer frequency, TF over GST control); with ELF1, 1.47 fold enrichment (6-mer frequency, TF over GST control); in the test with EHF, 1.56 fold enrichment (6-mer frequency, TF over GST control). In addition, the binding signal with SPI1 was 1.46 fold enrichment (6-mer frequency, TF over GST control); with SPIB it was 1.32 fold enrichment (6-mer frequency, TF over GST control); with ELK3, 1.49 fold enrichment (6-mer frequency, TF over GST control).

As for AAACAA, the binding signal with FLI1 is 1.24 fold enrichment (6-mer frequency, TF over GST control); with ELK1, 1.33 fold enrichment (6-mer frequency, TF over GST control); in the test with GABPA it was 1.2 fold enrichment (6-mer frequency, TF over GST control); with ERG, 1.38 fold enrichment (6-mer frequency, TF over GST control); with ELF1, 1.28 fold enrichment (6-mer frequency, TF over GST control); with EHF, 1.26 fold enrichment (6-mer frequency, TF over GST control). Moreover, the binding signal with SPI1 was 1.32 fold enrichment (6-mer frequency, TF over GST control); with SPIB, 1.21 fold enrichment (6-mer frequency, TF over GST control); with ELK3 it was 1.36 fold enrichment (6-mer frequency, TF over GST control).

Consider CTGTCT, for which the binding signal is 1.35 fold enrichment (6-mer frequency, TF over GST control) with FLI1; 1.3 fold enrichment (6-mer frequency, TF over GST control) in the test with ELK1; 1.31 fold enrichment (6-mer frequency, TF over GST control) in the test with GABPA; 1.46 fold enrichment (6-mer frequency, TF over GST control) with ERG; 1.35 fold enrichment (6-mer frequency, TF over GST control) in the test with ELF1; 1.35 fold enrichment (6-mer frequency, TF over GST control) in the test with EHF. Besides, the binding signal with SPI1 was 1.33 fold enrichment (6-mer frequency, TF over GST control); in the test with SPIB it was 1.3 fold enrichment (6-mer frequency, TF over GST control); in the test with ELK3, 1.62 fold enrichment (6-mer frequency, TF over GST control).

Turning to ATTTAA, the binding signal with FLI1 was 1.24 fold enrichment (6-mer frequency, TF over GST control); with ELK1 it was 1.12 fold enrichment (6-mer frequency, TF over GST control); with GABPA, 1.14 fold enrichment (6-mer frequency, TF over GST control); with ERG, 1.14 fold enrichment (6-mer frequency, TF over GST control); with ELF1, 1.22 fold enrichment (6-mer frequency, TF over GST control); with EHF, 1.2 fold enrichment (6-mer frequency, TF over GST control). Further, the binding signal was 1.16 fold enrichment (6-mer frequency, TF over GST control) with SPI1; 1.15 fold enrichment (6-mer frequency, TF over GST control) with SPIB; 1.28 fold enrichment (6-mer frequency, TF over GST control) with ELK3.

For the sequence CTTAGT, the binding signal is 1.17 fold enrichment (6-mer frequency, TF over GST control) in the test with FLI1; 1.17 fold enrichment (6-mer frequency, TF over GST control) with ELK1; 1.2 fold enrichment (6-mer frequency, TF over GST control) with GABPA; 1.18 fold enrichment (6-mer frequency, TF over GST control) with ERG; 1.25 fold enrichment (6-mer frequency, TF over GST control) with ELF1; 1.22 fold enrichment (6-mer frequency, TF over GST control) in the test with EHF. In addition, the binding signal with SPI1 is 1.07 fold enrichment (6-mer frequency, TF over GST control); in the test with SPIB, 1.19 fold enrichment (6-mer frequency, TF over GST control); with ELK3, 1.19 fold enrichment (6-mer frequency, TF over GST control).

Consider AAGTAA, for which the binding signal with FLI1 is 1.17 fold enrichment (6-mer frequency, TF over GST control); in the test with ELK1, 1.25 fold enrichment (6-mer frequency, TF over GST control); in the test with GABPA, 1.3 fold enrichment (6-mer frequency, TF over GST control); in the test with ERG it was 1.25 fold enrichment (6-mer frequency, TF over GST control); with ELF1, 1.27 fold enrichment (6-mer frequency, TF over GST control); in the test with EHF, 1.3 fold enrichment (6-mer frequency, TF over GST control). Besides, the binding signal with SPI1 was 1.34 fold enrichment (6-mer frequency, TF over GST control); in the test with SPIB, 1.22 fold enrichment (6-mer frequency, TF over GST control); with ELK3 it was 1.27 fold enrichment (6-mer frequency, TF over GST control).

GTCTCA: the binding signal with FLI1 was 1.34 fold enrichment (6-mer frequency, TF over GST control); with ELK1 it was 1.32 fold enrichment (6-mer frequency, TF over GST control); in the test with GABPA, 1.35 fold enrichment (6-mer frequency, TF over GST control); with ERG, 1.36 fold enrichment (6-mer frequency, TF over GST control); with ELF1, 1.41 fold enrichment (6-mer frequency, TF over GST control); with EHF it was 1.32 fold enrichment (6-mer frequency, TF over GST control). Further, the binding signal with SPI1 is 1.39 fold enrichment (6-mer frequency, TF over GST control); with SPIB it was 1.41 fold enrichment (6-mer frequency, TF over GST control); with ELK3, 1.32 fold enrichment (6-mer frequency, TF over GST control).

On to CTGTAT, for which the binding signal with FLI1 is 1.35 fold enrichment (6-mer frequency, TF over GST control); with ELK1, 1.28 fold enrichment (6-mer frequency, TF over GST control); in the test with GABPA it was 1.31 fold enrichment (6-mer frequency, TF over GST control); in the test with ERG it was 1.18 fold enrichment (6-mer frequency, TF over GST control); with ELF1, 1.24 fold enrichment (6-mer frequency, TF over GST control); with EHF it was 1.3 fold enrichment (6-mer frequency, TF over GST control). Moreover, the binding signal in the test with SPI1 was 1.23 fold enrichment (6-mer frequency, TF over GST control); with SPIB it was 1.31 fold enrichment (6-mer frequency, TF over GST control); with ELK3, 1.31 fold enrichment (6-mer frequency, TF over GST control).

For the origin of these results see article PMC7862700, “An all-to-all approach to the identification of sequence-specific readers for epigenetic DNA modifications on cytosine”.
